The source made the active and inactive calls.
Legend:
[1] = small molecules captured by biotinylated probe aFSTL3 – biochemical, small-molecule microarray, fluorescence 635/667, stem cell growth factor project, primary screen (AID 1064); settings: higher = more signal;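 further: measures binding of the biotinylated anti-FSTL3 antibody to printed compounds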
[2] = binders from COS7 lysate, DM2A8 probe, primary screen, torsin A project, cell lysate, small-molecule microarray, fluorescence 635/667 (AID 1065); settings: higher = more signal, COS7 lysate expressing mutant human TOR1A
[3] = small molecules captured by biotinylated probe aFGF2 – biochemical, small-molecule microarray, fluorescence 635/667, stem cell growth factor project, primary screen (AID 1067); settings: higher = more signal;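 further: measures binding of biotinylated aFGF2 protein to printed compounds on slides; z-score merges feature fluorescence and signal-to-noise across triplicate slides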
[4] = small molecules captured by biotinylated probe aFGF10 – biochemical, small-molecule microarray, fluorescence 635/667, stem cell growth factor project, primary screen (AID 1071); settings: higher = more signal;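 further: score merges 667 nm spot intensity and signal to noise from triplicate slides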
[5] = molecular target: Neurogenic locus notch homolog protein 2 (Homo sapiens) (UniProt Q04721); assay: small molecules binding Notch2 protein – biochemical, small-molecule microarray, 635 nm fluorescence, stem cell growth factors, primary screen (AID 1073); settings: higher = more signal
[6] = molecular target: Pro-neuregulin-1, membrane-bound isoform (Homo sapiens) (UniProt Q02297); assay: small molecules binding neuregulin-1 protein – biochemical, small-molecule microarray, fluorescence 635/667, psychiatric disease protein project, primary screen (AID 1075); settings: NRG1 binding, 635 nm fluorescence, higher = more signal;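 further: score combines 667 nm spot fluorescence with signal to noise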
[7] = tested on: Neuregulin-1 EGF-like domain; assay: small molecules binding NRG1 EGF domain – biochemical, small-molecule microarray, 635 nm fluorescence, primary screen (AID 1081); settings: higher = more signal;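 further: binding of the protein to compounds printed on small-molecule microarray slides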
[8] = FRG1 expression reporter modulators in myotubes – cell-based, C2C12 myotubes, firefly/Renilla luciferase, luminescence, FRG1 inhibition for FSHD, primary screen (AID 1084); settings: FRG1 promoter luciferase, higher = more signal, called active from +8 up or from −8 down
[9] = small molecules captured by biotinylated probe aFST – biochemical, small-molecule microarray, fluorescence 635/667, stem cell growth factor project, primary screen (AID 1086); settings: higher = more signal;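 further: score merges 667 nm fluorescence with signal-to-noise of each printed compound spot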
[10] = binders of probe aHhip on microarray, primary screen, stem cell growth factor project, biochemical, small-molecule microarray, fluorescence 635/667 (AID 1087); settings: higher = more signal;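 further: score merges spot fluorescence at 667nm with spot signal to noise ratio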

Pro-neuregulin-1, membrane-bound isoform (Homo sapiens), sequence (Q02297 whole entry, looked up, the tested form may be a part, canonical isoform): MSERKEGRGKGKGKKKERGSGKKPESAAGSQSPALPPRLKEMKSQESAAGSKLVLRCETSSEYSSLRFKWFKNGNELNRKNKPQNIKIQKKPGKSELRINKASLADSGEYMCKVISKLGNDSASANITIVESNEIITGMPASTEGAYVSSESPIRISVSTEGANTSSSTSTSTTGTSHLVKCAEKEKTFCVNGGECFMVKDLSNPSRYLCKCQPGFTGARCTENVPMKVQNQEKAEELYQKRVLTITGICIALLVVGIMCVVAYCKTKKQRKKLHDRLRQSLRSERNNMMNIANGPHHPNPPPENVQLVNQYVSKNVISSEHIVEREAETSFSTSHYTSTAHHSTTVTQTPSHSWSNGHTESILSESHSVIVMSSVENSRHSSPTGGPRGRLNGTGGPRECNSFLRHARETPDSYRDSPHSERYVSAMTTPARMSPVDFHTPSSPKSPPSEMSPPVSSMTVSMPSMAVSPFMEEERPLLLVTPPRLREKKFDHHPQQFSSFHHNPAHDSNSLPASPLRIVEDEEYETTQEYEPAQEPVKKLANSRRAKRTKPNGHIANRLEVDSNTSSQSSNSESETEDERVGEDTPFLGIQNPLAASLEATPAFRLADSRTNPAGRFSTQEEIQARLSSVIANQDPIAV
Neurogenic locus notch homolog protein 2 (Homo sapiens), sequence (Q04721 whole entry, looked up, canonical isoform): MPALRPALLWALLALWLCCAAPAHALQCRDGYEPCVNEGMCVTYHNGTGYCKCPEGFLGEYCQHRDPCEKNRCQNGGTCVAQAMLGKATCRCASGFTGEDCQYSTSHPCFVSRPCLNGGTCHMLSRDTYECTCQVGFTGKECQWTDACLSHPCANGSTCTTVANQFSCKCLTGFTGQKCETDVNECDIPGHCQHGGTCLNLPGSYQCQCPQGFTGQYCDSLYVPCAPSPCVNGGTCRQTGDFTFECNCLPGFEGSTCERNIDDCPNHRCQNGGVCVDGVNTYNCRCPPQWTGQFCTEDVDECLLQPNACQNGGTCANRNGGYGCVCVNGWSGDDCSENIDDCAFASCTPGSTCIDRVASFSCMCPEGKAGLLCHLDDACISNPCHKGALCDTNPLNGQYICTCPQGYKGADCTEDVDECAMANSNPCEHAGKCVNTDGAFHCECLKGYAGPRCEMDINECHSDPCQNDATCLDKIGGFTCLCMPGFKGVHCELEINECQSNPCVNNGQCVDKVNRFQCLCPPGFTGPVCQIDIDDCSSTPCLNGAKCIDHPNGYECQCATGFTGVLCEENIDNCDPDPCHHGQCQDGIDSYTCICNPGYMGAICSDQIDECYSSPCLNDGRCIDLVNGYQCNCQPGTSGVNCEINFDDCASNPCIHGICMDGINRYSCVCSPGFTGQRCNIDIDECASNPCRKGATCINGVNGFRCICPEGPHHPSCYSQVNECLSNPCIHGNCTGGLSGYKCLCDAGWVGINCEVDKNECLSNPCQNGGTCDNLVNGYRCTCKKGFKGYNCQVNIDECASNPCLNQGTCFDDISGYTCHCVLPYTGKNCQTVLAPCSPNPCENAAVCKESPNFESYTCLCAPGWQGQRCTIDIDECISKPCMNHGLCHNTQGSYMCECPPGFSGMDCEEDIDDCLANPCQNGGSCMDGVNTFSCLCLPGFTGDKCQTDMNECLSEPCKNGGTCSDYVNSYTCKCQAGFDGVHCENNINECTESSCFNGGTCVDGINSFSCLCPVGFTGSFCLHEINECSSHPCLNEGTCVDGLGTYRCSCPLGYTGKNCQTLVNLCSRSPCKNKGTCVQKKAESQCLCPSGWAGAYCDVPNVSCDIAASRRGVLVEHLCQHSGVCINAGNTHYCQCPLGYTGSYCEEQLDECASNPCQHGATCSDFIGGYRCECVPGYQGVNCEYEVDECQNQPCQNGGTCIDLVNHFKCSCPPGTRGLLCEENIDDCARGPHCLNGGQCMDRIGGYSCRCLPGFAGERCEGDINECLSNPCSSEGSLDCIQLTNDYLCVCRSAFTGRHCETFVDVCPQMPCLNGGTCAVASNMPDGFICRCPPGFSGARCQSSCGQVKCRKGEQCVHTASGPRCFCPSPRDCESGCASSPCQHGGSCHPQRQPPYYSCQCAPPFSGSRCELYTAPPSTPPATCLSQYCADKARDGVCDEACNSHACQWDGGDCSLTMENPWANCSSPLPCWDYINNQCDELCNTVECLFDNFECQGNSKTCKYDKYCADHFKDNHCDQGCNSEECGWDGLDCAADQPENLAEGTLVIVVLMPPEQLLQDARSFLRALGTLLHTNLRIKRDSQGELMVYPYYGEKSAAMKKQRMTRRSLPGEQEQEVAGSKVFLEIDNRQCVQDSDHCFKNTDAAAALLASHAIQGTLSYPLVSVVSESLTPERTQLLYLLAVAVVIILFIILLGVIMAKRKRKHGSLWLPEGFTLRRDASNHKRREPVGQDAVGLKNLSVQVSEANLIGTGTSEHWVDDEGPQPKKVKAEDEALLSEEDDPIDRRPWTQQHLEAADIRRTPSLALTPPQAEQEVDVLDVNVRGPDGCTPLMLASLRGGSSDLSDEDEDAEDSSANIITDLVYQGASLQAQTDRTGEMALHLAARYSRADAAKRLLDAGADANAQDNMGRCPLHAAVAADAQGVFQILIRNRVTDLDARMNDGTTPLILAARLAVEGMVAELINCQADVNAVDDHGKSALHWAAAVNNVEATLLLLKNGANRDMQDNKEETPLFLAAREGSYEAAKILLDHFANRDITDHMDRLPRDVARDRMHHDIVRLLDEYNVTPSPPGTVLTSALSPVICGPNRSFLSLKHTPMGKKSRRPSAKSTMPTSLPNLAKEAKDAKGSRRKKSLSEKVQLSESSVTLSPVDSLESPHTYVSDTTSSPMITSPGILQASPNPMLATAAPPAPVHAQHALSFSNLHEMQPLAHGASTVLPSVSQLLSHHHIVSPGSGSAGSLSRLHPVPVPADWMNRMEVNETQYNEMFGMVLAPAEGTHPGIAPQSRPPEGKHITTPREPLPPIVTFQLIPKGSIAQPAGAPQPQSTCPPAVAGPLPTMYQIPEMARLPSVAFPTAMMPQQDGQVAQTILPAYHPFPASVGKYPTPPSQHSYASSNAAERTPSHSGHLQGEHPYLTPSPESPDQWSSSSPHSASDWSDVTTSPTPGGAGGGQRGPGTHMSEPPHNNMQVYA

Molecule `O=C1CCCC(C2=CCCCC2=O)C1` (stereo not given) has a composite z-score [1] of -0.31, a composite z-score [2] of 0.213 and a composite z-score [3] of -0.0895. It also gave a composite z-score [4] of 0.0787, a composite z-score [5] of 0.312 and a composite z-score [6] of -0.3. For the same molecule, the composite z-score [7] was 0.165, the z-score [8] was 0.222 (inactive) and the composite z-score [9] was 0.0915. For the same molecule, the composite z-score [10] was 0.157.
Work on `O=C1C[C@@H](O)[C@@H](O)[C@@H]2[C@@H]3C(=O)N(Cc4ccccc4)C(=O)[C@@H]3CC[C@@H]12` yielded a composite z-score [1] of -0.281, a composite z-score [2] of 0.311 and a composite z-score [3] of -0.0573. The composite z-score [4] was 0.286, the composite z-score [5] was 0.474 and the composite z-score [6] was 0.205. The composite z-score [7] was 0.771, the z-score [8] was 0.554 (inactive) and the composite z-score [9] was -0.0427. It also gave a composite z-score [10] of -0.204.
Work on `O=C1C=C[C@@H](O)[C@@H]2[C@@H]3C(=O)N(C[C@@H]4CCCO4)C(=O)[C@@H]3CC[C@@H]12` yielded a composite z-score [1] of -0.518, a composite z-score [2] of 0.0078 and a composite z-score [3] of -0.103. It also gave a composite z-score [4] of 0.458, a composite z-score [5] of 0.141 and a composite z-score [6] of -0.0326. For the same molecule, the composite z-score [7] was 0.691, the z-score [8] was -0.241 (inactive) and the composite z-score [9] was 0.041. It also gave a composite z-score [10] of -0.136.
With `C#CCCCON=C1C[C@@H](O)[C@@H](O)[C@@H]2[C@@H]3C(=O)N(C(C)(C)C)C(=O)[C@@H]3CC[C@@H]12` the composite z-score [1] was 2.02, the composite z-score [2] was 0.0189 and the composite z-score [3] was -0.0468. The composite z-score [4] was -0.0755, the composite z-score [5] was -0.707 and the composite z-score [6] was -0.107. For the same molecule, the composite z-score [7] was -0.117, the z-score [8] was -0.305 (inactive) and the composite z-score [9] was 0.987. For the same molecule, the composite z-score [10] was -0.0645.
`CCN1C(=O)[C@H]2[C@H]3[C@H](O)[C@H](O)CC(=NOC[C@H]4O[C@H](c5ccccc5)C=C[C@@H]4Oc4ccc(OC)cc4)[C@@H]3CC[C@H]2C1=O` gave a composite z-score [1] of -0.0474, a composite z-score [2] of 0.174 and a composite z-score [3] of 0.0338. The composite z-score [4] was 0.999, the composite z-score [5] was 0.887 and the composite z-score [6] was 0.488. For the same molecule, the composite z-score [7] was 0.953, the z-score [8] was 0.52 (inactive) and the composite z-score [9] was 0.0352. It also gave a composite z-score [10] of 0.351.
For `CCOC(=O)NN=C1C[C@@H](O)[C@@H](O)[C@@H]2[C@@H]3C(=O)N([C@@H](C)c4ccccc4)C(=O)[C@@H]3CC[C@@H]12`, the composite z-score [1] was -0.291, the composite z-score [2] was 2.08 and the composite z-score [3] was -0.0934. The composite z-score [4] was 0.393, the composite z-score [5] was 0.601 and the composite z-score [6] was -0.133. The composite z-score [7] was 0.11, the z-score [8] was 0.696 (inactive) and the composite z-score [9] was 0.517. The composite z-score [10] was -0.0994.
For `COC(=O)CC=C[C@@H](C)[C@@H](C=NOC[C@H]1O[C@H](c2ccccc2)C=C[C@@H]1Oc1ccc(OC)cc1)OC`, the composite z-score [1] was -0.309, the composite z-score [2] was -0.0766 and the composite z-score [3] was -0.14. The composite z-score [4] was 0.304, the composite z-score [5] was -0.639 and the composite z-score [6] was -0.549. For the same molecule, the composite z-score [7] was -0.282, the z-score [8] was 0.532 (inactive) and the composite z-score [9] was -0.251. For the same molecule, the composite z-score [10] was 0.0373.
`COc1cccc([C@H]2Oc3ccc(OC)cc3C(=NO[C@H](C)c3cn([C@H](CO)Cc4ccccc4)nn3)[C@@H]2O)c1` gave a composite z-score [1] of -0.129, a composite z-score [2] of -0.0315 and a composite z-score [3] of -0.112. It also gave a composite z-score [4] of -0.0993, a composite z-score [5] of -0.468 and a composite z-score [6] of -0.72. The composite z-score [7] was -0.504, the z-score [8] was 0.787 (inactive) and the composite z-score [9] was 0.107. It also gave a composite z-score [10] of -0.134.
Work on `CCOC(=O)[C@H](CC(C)C)NC(=O)CCC1CC(OC(=O)NCc2cccc3ccccc23)CC2(CCCC(COC(=O)NCCOC)O2)O1` (stereo not given in full) yielded a composite z-score [1] of -0.56, a composite z-score [2] of 0.071 and a composite z-score [3] of -0.0216. For the same molecule, the composite z-score [4] was 0.482, the composite z-score [5] was 1.36 and the composite z-score [6] was 1.27. For the same molecule, the composite z-score [7] was 0.931, the z-score [8] was -0.0725 (inactive) and the composite z-score [9] was 0.754. The composite z-score [10] was -0.214.
`O=C(NN=C1C[C@@H](O)[C@@H](O)[C@@H]2[C@@H]3C(=O)N(C[C@@H]4CCCO4)C(=O)[C@@H]3CC[C@@H]12)OCc1ccccc1` gave a composite z-score [1] of -0.51, a composite z-score [2] of 2.32 and a composite z-score [3] of -0.173. The composite z-score [4] was -0.522, the composite z-score [5] was -0.122 and the composite z-score [6] was -0.802. The composite z-score [7] was 0.631, the z-score [8] was -0.891 (inactive) and the composite z-score [9] was -0.0104. It also gave a composite z-score [10] of -0.0994.
`CC(C)=CCCC(C)=CCON=C1C[C@@H](O)[C@@H](O)[C@@H]2[C@@H]3C(=O)N(C(C)(C)C)C(=O)[C@@H]3CC[C@@H]12` showed a composite z-score [1] of 0.0454, a composite z-score [2] of 0.113 and a composite z-score [3] of -0.0473. The composite z-score [4] was 0.257, the composite z-score [5] was 0.0729 and the composite z-score [6] was -0.0925. For the same molecule, the composite z-score [7] was 0.184, the z-score [8] was -0.519 (inactive) and the composite z-score [9] was 0.13. The composite z-score [10] was -0.191.
Molecule `CCCNC(=O)OC[C@H]1O[C@H](CCON=C(C)C)C=C[C@@H]1Oc1ccc(OC)cc1` has a composite z-score [1] of 0.0684, a composite z-score [2] of -0.152 and a composite z-score [3] of -0.0598. It also gave a composite z-score [4] of 0.332, a composite z-score [5] of -0.482 and a composite z-score [6] of 0.0871. For the same molecule, the composite z-score [7] was -0.327, the z-score [8] was 0.534 (inactive) and the composite z-score [9] was 0.139. For the same molecule, the composite z-score [10] was -0.226.
`O=C1C[C@@H](O)[C@@H](O)[C@@H]2[C@@H]3C(=O)N(C[C@@H]4CCCO4)C(=O)[C@@H]3CC[C@H]12` showed a composite z-score [1] of -0.469, a composite z-score [2] of 0.207 and a composite z-score [3] of -0.0901. The composite z-score [4] was 0.377, the composite z-score [5] was 0.733 and the composite z-score [6] was 0.17. For the same molecule, the composite z-score [7] was 0.723, the z-score [8] was -0.0616 (inactive) and the composite z-score [9] was 0.158. For the same molecule, the composite z-score [10] was -0.487.
For `C=CC[C@@H]1C=C[C@H](ON=C[C@@H](C)[C@H](OCc2ccccc2)C(C)C)[C@@H](CO)O1`, the composite z-score [1] was -0.227, the composite z-score [2] was -0.14 and the composite z-score [3] was 0.342. It also gave a composite z-score [4] of -0.433, a composite z-score [5] of -1.1 and a composite z-score [6] of -0.241. For the same molecule, the composite z-score [7] was -0.255, the z-score [8] was 0.715 (inactive) and the composite z-score [9] was -0.0578. The composite z-score [10] was -0.0618.
For `CCOC(=O)[C@H](Cc1ccccc1)NC(=O)OC1CC(CCC2CC(CC)=NO2)OC2(CCCC(COC(=O)NCCC(C)C)O2)C1` (stereo not given in full), the composite z-score [1] was -0.436, the composite z-score [2] was -0.235 and the composite z-score [3] was -0.0692. The composite z-score [4] was 0.354, the composite z-score [5] was 0.165 and the composite z-score [6] was 0.418. For the same molecule, the composite z-score [7] was 0.86, the z-score [8] was 0.309 (inactive) and the composite z-score [9] was -0.0729. The composite z-score [10] was -0.218.
Molecule `CC[C@@H](c1ccccc1)n1c(=O)n2n(c1=O)[C@H]1[C@H](O)[C@@H]3O[C@@H]3C(=NOC[C@@H](O)COCc3ccco3)[C@H]1CC2` has a composite z-score [1] of -0.437, a composite z-score [2] of 0.615 and a composite z-score [3] of -0.116. For the same molecule, the composite z-score [4] was 0.25, the composite z-score [5] was -1.17 and the composite z-score [6] was -0.552. The composite z-score [7] was 0.727, the z-score [8] was 0.0269 (inactive) and the composite z-score [9] was -0.113. For the same molecule, the composite z-score [10] was -0.741.
`C=C(C)C(=O)OCC1CN2[C@@H](CC[C@@H](C)[C@@H]2c2ccc(Br)cc2)C(=O)O1` (stereo not given in full) gave a composite z-score [1] of -0.393, a composite z-score [2] of 0.0802 and a composite z-score [3] of -0.15. It also gave a composite z-score [4] of 0.2, a composite z-score [5] of 0.331 and a composite z-score [6] of -0.0076. The composite z-score [7] was 0.546, the z-score [8] was 1.11 (inactive) and the composite z-score [9] was 0.444. The composite z-score [10] was -0.21.

Source: PubChem BioAssay
